Experiment [1] is described as follows: ATG_GLI_CIS: Attagene CIS-FACTORIAL HepG2 Assay for human Zinc Finger Protein GLI1 (AID 2282945). The conditions noted are these: HepG2, Attagene cis-factorial reporter mRNA, GLI element; actives raise or lower the signal. In a few lines: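 Bidirectional curve fits relative to DMSO, using reporter mRNA levels from RT-PCR plus capillary electrophoresis. Cells were HepG2 transiently carrying cis-regulated reporter constructs, harvested 24 h after dosing.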

The nature of experiment [2]: ATG_ISRE_CIS: Attagene CIS-FACTORIAL HepG2 Assay for human Interferon Regulatory Factor 1 (IRF1) binding to an Interferon-Stimulated Response Element (ISRE) (AID 2282948). The conditions noted are these: HepG2 ISRE cis-reporter (Attagene), mRNA transcription readout; actives raise or lower the signal. In a few lines: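 Read-out: fluorescent RT-PCR products resolved by capillary electrophoresis, reporting endogenous transcription factor activity via ISRE-driven reporter mRNA in transfected HepG2 cells dosed for 24 h; gain or loss fitted relative to DMSO.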

The nature of experiment [3]: ATG_M_32_CIS: Attagene CIS-FACTORIAL HepG2 Assay for M32 Transcription Factor (Internal Marker) (AID 2282949).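 Further: background control marker of the multiplexed CIS panel rather than a real target.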 The note with it: HepG2 Attagene cis-factorial M32 reporter, mRNA; actives raise or lower the signal. An outline of the steps:
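HepG2 transfectants (cis-regulated reporter transcription units) dosed 24 h. Reporter mRNA by RT-PCR plus CE, analysed as gain or loss relative to DMSO.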

Experiment [4] can be described thus: ATG_M_06_CIS: Attagene CIS-FACTORIAL HepG2 Assay for M06 Transcription Factor (Internal Marker) (AID 2282950). The conditions noted are these: HepG2 Attagene CIS-FACTORIAL M06 internal marker reporter; actives raise or lower the signal. An outline of the steps:
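HepG2 liver cells, 24 h exposure. Reporter transcripts from transfected cis-element constructs quantified by RT-PCR/capillary electrophoresis fluorescence. Bidirectional curve fit against DMSO.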

Experiment [5] addresses Hypoxia-inducible factor 1-alpha (Homo sapiens) (UniProt Q16665). The experiment is described as follows: ATG_HIF1a_CIS: Attagene CIS-FACTORIAL HepG2 Assay for human Hypoxia Inducible Factor 1 (HIF1A) (AID 2282951). The note with it: HepG2 Attagene cis-factorial HIF1a reporter transcription; actives raise or lower the signal. An outline of the steps:
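HepG2, transient cis-reporter library, 24 h dosing. RNA → RT (oligo dT) → PCR → 6-FAM primer extension → HpaI → CE. Bidirectional curve fit vs DMSO.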

Experiment [6] has as its target Hepatocyte nuclear factor 6 (Homo sapiens) (UniProt Q9UBC0). Kind of experiment: ATG_HNF6_CIS: Attagene CIS-FACTORIAL HepG2 Assay for human Hepatocyte Nuclear Factor 6 (HNF6) (AID 2282952). The note with it: HepG2 Attagene cis-factorial HNF6 reporter transcription; actives raise or lower the signal. In a few lines:
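Twenty-four-hour chemical treatment of reporter-transfected HepG2 cells precedes RNA isolation, DNase-treated reverse transcription and PCR of reporter sequences. Labelled fragments are sized by capillary electrophoresis and fitted bidirectionally versus DMSO.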

The target in experiment [7] is Heat shock factor protein 1 (Homo sapiens) (UniProt Q00613). Kind of experiment: ATG_HSE_CIS: Attagene CIS-FACTORIAL HepG2 Assay for human Heat Shock Transcription Factor 1 (HSE) (AID 2282953). The note with it: HepG2 HSE cis-reporter, Attagene RNA transcription; actives raise or lower the signal. An outline of the steps: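 Endogenous transcription factor activity captured via cis-promoter reporter units transfected into HepG2; treatment lasted 24 h. Fluorescence intensity of reporter fragments analysed with bidirectional curve fitting, DMSO baseline.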

Experiment [8] is described as follows: ATG_MRE_CIS: Attagene CIS-FACTORIAL HepG2 Assay for human Metal Responsive Element (MRE) (AID 2282954). The note with it: HepG2 MRE cis-reporter transcription, Attagene multiplex; actives raise or lower the signal. An outline of the steps: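 Endogenous MRE-dependent transcription read as reporter mRNA in transiently transfected human HepG2 cells at 24 h. RNA reverse-transcribed, PCR-amplified, labelled and resolved by capillary electrophoresis; gain or loss relative to DMSO.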

Experiment [9] is described as follows: ATG_PBREM_CIS: Attagene CIS-FACTORIAL HepG2 Assay for human Phenobarbital-responsive Enhancer Module (PBREM) (AID 2282955). The conditions noted are these: HepG2 PBREM cis-reporter, Attagene multiplexed transcription; actives raise or lower the signal. An outline of the steps: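 HepG2, transient MRTU transfection, 24 h dosing; RNA → oligo(dT) RT → PCR → 6-FAM extension → HpaI → CE. Bidirectional fit vs DMSO.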

Experiment [10] concerns the target Paired box protein Pax-6 (Homo sapiens) (UniProt P26367). The experiment is described as follows: ATG_Pax6_CIS: Attagene CIS-FACTORIAL HepG2 Assay for human Paired Box 6 (PAX6) (AID 2282956). The conditions noted are these: HepG2 CIS-FACTORIAL PAX6 reporter transcription, RNA readout; actives raise or lower the signal. An outline of the steps:
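Readout: reporter transcript fluorescence after RT-PCR and capillary electrophoresis. Cells: HepG2, transiently transfected with cis-regulated MRTUs. Exposure 24 h. Gain or loss of signal fitted bidirectionally relative to DMSO.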

Experiment [11] is described as follows: ATG_PXRE_CIS: Attagene CIS-FACTORIAL HepG2 Assay for human Pregnane X Receptor Element (PXRE) (AID 2282957). The note with it: HepG2 Attagene CIS-FACTORIAL PXRE reporter, mRNA; actives raise or lower the signal. In a few lines:
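Bidirectional activity, baselined to DMSO, derived from reporter mRNA fluorescence (RT-PCR plus capillary electrophoresis) in HepG2 cells bearing cis-promoter reporter units, 24 h exposure.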

Experiment [12] in a line: ATG_PPRE_CIS: Attagene CIS-FACTORIAL HepG2 Assay for human Peroxisome Proliferator-activated Response Element (PPRE) (AID 2282958). The conditions noted are these: HepG2 PPRE cis-element reporter, Attagene transcription factor profiling; actives raise or lower the signal. In a few lines: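 Transcript-level reporter induction in transfected HepG2 cells after 24 h chemical exposure, quantified by fluorescence from RT-PCR products separated by capillary electrophoresis.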

A short description of experiment [13]: ATG_RORE_CIS: Attagene CIS-FACTORIAL HepG2 Assay for human RAR-related Orphan Receptor Element (RORE) (AID 2282959). The note with it: HepG2 Attagene cis-factorial RORE reporter, mRNA; actives raise or lower the signal. In a few lines:
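Multiplexed reporter assay measuring mRNA induction from a cis promoter element in transiently transfected HepG2 cells after 24 h treatment. Detection via RT-PCR and capillary electrophoresis fluorescence; DMSO serves as baseline.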

The nature of experiment [14]: ATG_Sox_CIS: Attagene CIS-FACTORIAL HepG2 Assay for human SRY-box transcription factor (SOX) (AID 2282960). The note with it: HepG2 Attagene cis-factorial SOX reporter, mRNA; actives raise or lower the signal. An outline of the steps: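 Cells were transfected with reporter constructs under cis-regulatory promoters, then exposed to chemicals for 24 h. Reporter transcripts were quantified by fluorescence after RT-PCR and capillary electrophoresis; activity was fitted in both directions against DMSO.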

Experiment [15] concerns the target Transcription factor Sp1 (Homo sapiens) (UniProt P08047). Kind of experiment: ATG_Sp1_CIS: Attagene CIS-FACTORIAL HepG2 Assay for human Specificity Protein 1 (Sp1) (AID 2282961). The note with it: HepG2 Sp1 cis-reporter transcription, actives raise or lower the signal. In a few lines: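 Measures mRNA induction of an Sp1-linked reporter in HepG2 cells 24 h post-dosing. Multiplexed reporters read by RT-PCR and capillary electrophoresis; DMSO serves as negative control and baseline.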

Experiment [16] in a line: ATG_SREBP_CIS: Attagene CIS-FACTORIAL HepG2 Assay for human Sterol Regulatory Element Binding (SREBP) (AID 2282962). The note with it: HepG2 Attagene cis-factorial SREBP reporter, mRNA; actives raise or lower the signal. An outline of the steps:
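Readout: fluorescent reporter-transcript peaks resolved by capillary electrophoresis after RT-PCR. Cells were human HepG2 carrying transfected cis-promoter reporter constructs, dosed for 24 h. Gain or loss of signal was fitted against DMSO controls.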

Experiment [17] concerns the target Signal transducer and activator of transcription 3 (Homo sapiens) (UniProt P40763). The experiment is described as follows: ATG_STAT3_CIS: Attagene CIS-FACTORIAL HepG2 Assay for human Signal Transducer and Activator of Transcription 3 (STAT3) (AID 2282963). The note with it: HepG2, Attagene cis-factorial STAT3 reporter transcription; actives raise or lower the signal. In a few lines:
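Readout is reporter transcript quantified by RT-PCR and capillary electrophoresis, with 6-FAM primer extension and HpaI digestion. Total RNA is taken 24 h after dosing transiently transfected HepG2 carrying cis-regulated reporter units. Bidirectional fit against DMSO.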

Experiment [18] is described as follows: ATG_TA_CIS: Attagene CIS-FACTORIAL HepG2 Assay for human TA Basal Promoter (AID 2282964). The note with it: HepG2 Attagene CIS-factorial TA basal promoter reporter; actives raise or lower the signal. In a few lines: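 Fluorescence from labelled RT-PCR reporter fragments, separated by capillary electrophoresis, gives the signal. Cells: HepG2 transiently carrying multiple reporter units, 24 h chemical dosing. Gain or loss relative to DMSO.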

Experiment [19] in a line: ATG_TCF_b_cat_CIS: Attagene CIS-FACTORIAL HepG2 Assay for human T-Cell-Factor with beta-catenin (TCF/b-cat) (AID 2282965). The note with it: HepG2 TCF/beta-catenin cis-reporter transcription, actives raise or lower the signal. An outline of the steps:
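Endogenous transcription factor activity is captured through cis-promoter reporter constructs transiently introduced into human HepG2 liver cells. Induced reporter mRNA is measured after 24 h and fitted bidirectionally relative to DMSO.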

A short description of experiment [20]: ATG_GRE_CIS: Attagene CIS-FACTORIAL HepG2 Assay for human Glucocorticoid Response Elements (GRE) (AID 2282947). The conditions noted are these: HepG2 GRE cis-reporter, Attagene multiplex mRNA; actives raise or lower the signal. An outline of the steps: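 Reporter transcripts read by RT-PCR with capillary electrophoresis fluorescence after a 24 h chemical exposure of HepG2 cells transiently transfected with multiple cis-element reporter units. Gain or loss fitted against DMSO.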

Where “and” joins values, the source holds several entries; their conditions need not be identical. Identical values can stand only once. A structure can be active in one record and inactive in another. Calls of active or inactive are those of the source. How the source made its calls: active means hit-call score of the fitted dose curve at least 0.9, where 1 is the maximum; inactive means score below 0.9.

Paired box protein Pax-6 (Homo sapiens), sequence (P26367 whole entry, looked up): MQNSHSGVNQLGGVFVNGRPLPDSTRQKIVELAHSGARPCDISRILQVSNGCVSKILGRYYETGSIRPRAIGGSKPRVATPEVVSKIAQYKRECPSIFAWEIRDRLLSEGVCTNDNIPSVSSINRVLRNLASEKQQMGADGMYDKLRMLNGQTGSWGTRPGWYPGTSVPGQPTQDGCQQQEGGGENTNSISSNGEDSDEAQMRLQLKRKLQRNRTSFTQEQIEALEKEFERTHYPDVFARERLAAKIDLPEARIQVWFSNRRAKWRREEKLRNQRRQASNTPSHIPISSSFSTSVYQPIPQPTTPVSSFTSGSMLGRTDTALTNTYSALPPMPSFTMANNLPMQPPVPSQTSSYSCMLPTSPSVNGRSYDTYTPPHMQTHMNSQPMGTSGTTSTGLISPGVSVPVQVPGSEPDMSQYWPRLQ
Hepatocyte nuclear factor 6 (Homo sapiens), sequence (Q9UBC0 whole entry, looked up, the tested form may be a part): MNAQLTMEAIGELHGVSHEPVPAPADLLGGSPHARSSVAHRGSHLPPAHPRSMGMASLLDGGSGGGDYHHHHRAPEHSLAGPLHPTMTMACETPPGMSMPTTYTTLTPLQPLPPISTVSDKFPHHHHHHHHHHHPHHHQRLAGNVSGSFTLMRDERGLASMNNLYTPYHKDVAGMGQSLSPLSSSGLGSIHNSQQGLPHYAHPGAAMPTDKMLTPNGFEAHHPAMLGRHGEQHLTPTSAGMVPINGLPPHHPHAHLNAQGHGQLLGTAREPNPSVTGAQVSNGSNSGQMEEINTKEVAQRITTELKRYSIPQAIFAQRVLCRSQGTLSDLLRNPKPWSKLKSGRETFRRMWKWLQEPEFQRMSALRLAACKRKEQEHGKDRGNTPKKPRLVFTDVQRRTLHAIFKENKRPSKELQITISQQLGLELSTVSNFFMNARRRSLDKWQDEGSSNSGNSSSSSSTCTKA
Heat shock factor protein 1 (Homo sapiens), sequence (Q00613 whole entry, looked up, the tested form may be a part): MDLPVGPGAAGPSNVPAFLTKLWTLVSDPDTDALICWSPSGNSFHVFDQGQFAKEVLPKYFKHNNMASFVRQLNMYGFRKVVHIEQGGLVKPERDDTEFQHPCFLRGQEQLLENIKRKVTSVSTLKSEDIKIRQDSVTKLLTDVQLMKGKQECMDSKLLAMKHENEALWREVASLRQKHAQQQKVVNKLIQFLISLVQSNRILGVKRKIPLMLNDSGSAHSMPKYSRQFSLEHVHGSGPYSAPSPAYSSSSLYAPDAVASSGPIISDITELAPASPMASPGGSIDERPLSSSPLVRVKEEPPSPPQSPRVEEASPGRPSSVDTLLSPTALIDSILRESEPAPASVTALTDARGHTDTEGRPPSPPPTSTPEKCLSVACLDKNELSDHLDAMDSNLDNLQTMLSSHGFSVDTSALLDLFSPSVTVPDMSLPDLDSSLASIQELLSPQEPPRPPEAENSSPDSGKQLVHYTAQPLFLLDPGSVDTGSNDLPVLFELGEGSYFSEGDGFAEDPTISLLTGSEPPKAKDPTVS
Transcription factor Sp1 (Homo sapiens), sequence (P08047 whole entry, looked up): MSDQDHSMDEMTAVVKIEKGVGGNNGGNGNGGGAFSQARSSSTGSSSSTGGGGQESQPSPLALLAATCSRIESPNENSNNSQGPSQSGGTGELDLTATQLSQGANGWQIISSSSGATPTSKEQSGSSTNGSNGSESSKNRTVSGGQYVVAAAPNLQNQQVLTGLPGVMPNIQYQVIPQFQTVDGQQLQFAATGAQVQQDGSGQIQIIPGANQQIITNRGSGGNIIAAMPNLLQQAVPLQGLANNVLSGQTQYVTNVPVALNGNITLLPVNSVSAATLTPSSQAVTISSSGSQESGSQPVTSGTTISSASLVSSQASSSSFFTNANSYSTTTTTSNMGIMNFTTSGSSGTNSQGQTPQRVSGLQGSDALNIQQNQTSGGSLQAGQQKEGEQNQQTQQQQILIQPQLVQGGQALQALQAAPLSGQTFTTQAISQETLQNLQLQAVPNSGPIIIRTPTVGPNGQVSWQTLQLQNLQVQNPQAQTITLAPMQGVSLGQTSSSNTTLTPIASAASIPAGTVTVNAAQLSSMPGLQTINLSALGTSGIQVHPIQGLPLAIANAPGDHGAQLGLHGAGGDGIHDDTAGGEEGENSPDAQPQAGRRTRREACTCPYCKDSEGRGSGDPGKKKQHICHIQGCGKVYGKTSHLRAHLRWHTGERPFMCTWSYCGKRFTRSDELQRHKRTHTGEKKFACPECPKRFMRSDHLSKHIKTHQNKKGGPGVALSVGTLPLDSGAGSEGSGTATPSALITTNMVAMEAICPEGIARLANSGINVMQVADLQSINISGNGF
Signal transducer and activator of transcription 3 (Homo sapiens), sequence (P40763 whole entry, looked up): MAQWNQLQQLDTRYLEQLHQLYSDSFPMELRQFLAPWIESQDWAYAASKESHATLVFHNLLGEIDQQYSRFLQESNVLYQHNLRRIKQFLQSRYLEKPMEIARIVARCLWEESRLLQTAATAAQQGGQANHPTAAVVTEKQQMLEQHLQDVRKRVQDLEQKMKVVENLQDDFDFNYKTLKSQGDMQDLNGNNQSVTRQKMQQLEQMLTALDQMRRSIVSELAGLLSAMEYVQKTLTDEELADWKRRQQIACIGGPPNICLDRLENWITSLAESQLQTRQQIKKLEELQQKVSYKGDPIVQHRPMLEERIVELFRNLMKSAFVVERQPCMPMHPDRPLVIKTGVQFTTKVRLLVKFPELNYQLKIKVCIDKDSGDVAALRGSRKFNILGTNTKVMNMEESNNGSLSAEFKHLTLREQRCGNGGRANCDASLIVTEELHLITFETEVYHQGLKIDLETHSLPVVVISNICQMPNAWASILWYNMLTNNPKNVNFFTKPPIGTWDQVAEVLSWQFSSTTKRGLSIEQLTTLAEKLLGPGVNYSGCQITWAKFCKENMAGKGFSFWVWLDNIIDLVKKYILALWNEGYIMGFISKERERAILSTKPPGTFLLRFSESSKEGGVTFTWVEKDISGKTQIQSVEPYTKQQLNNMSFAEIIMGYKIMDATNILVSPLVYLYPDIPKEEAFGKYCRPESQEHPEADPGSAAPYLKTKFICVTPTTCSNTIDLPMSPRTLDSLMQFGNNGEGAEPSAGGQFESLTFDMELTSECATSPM
Hypoxia-inducible factor 1-alpha (Homo sapiens), sequence (Q16665 whole entry, looked up): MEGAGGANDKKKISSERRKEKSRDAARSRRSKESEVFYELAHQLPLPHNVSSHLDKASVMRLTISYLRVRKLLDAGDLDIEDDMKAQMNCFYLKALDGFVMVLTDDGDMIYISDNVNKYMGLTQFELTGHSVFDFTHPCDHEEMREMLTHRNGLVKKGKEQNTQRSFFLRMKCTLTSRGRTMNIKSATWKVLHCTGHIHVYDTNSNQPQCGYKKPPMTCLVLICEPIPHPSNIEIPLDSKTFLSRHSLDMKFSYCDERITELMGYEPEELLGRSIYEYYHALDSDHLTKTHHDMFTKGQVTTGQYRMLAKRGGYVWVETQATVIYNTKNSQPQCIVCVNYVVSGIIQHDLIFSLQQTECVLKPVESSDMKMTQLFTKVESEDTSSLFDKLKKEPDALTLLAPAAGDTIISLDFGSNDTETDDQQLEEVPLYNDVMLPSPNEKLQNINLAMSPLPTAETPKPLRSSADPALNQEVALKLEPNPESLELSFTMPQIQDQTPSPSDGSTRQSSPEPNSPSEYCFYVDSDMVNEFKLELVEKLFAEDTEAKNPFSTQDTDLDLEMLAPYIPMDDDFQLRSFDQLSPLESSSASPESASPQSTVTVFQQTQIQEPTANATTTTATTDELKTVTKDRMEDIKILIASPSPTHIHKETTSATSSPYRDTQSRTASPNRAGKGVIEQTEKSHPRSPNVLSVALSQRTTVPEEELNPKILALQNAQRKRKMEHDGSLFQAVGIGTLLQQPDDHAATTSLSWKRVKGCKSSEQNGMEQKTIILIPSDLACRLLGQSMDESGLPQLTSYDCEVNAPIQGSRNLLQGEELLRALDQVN

For orientation: AC50 means the midpoint of the concentration-response curve, whichever way the signal moves. Regarding `O=C1c2ccccc2C(=O)N1SC(Cl)(Cl)Cl`, the compound was classed as inactive in [1], in experiment [2], in [3], in experiment [4], in experiment [5] and in experiment [6]. For the same compound, the outcome in [7], in experiment [8], in experiment [9], in experiment [10], in [12] and in experiment [13] was inactive. Besides, the compound was called inactive in experiment [14], in [15], in experiment [16], in experiment [17], in [18] and in [19]. In [11], the AC50 was 15.8 µM (active).

With `O=C(O)C(F)(F)C(F)(F)C(F)(F)C(F)(F)C(F)(F)C(F)(F)C(F)(F)F`, the result in experiment [1], in [2], in experiment [3], in [4], in [5] and in experiment [6] was inactive. Besides, the compound was called inactive in experiment [8], in experiment [10], in [11], in [14], in experiment [15] and in experiment [16]. Besides, the compound was classed as inactive in experiment [17], in experiment [18] and in experiment [19]. Also, the AC50 in experiment [11] is 34.1 µM (active) and 41 µM (active) and 41.5 µM (active); in experiment [19], 221 µM (active) and 231 µM (active).

For `CNC(=O)Oc1cccc(N=CN(C)C)c1`, the compound was called inactive in experiment [1], in experiment [2], in experiment [3], in experiment [4], in [5] and in experiment [6]. The compound was called inactive in experiment [7], in experiment [9], in [10], in [11], in experiment [14] and in [15]. For the same compound, the compound was classed as inactive in [17], in [18] and in experiment [19]. The AC50 in experiment [8] is 72.1 µM (active); in experiment [12], 32.7 µM (active); in experiment [13], 90.4 µM (active); in experiment [16], 84.6 µM (active).

`COC(=O)c1ccccc1S(=O)(=O)NC(=O)Nc1nc(C)nc(OC)n1`: the result in experiment [1], in experiment [2], in [3], in [4], in experiment [5] and in experiment [6] was inactive. Also, the compound was called inactive in [7], in experiment [8], in experiment [10], in experiment [11], in experiment [14] and in [15]. For the same compound, the compound was called inactive in experiment [16], in experiment [17], in experiment [18] and in experiment [19].

With `C[C@H]1[C@H](c2ccc(Cl)cc2)SC(=O)N1C(=O)NC1CCCCC1`, the compound was called inactive in experiment [1], in [20], in [2], in experiment [3], in [4] and in [5]. Moreover, the compound was classed as inactive in experiment [6], in experiment [7], in experiment [10], in [14], in [15] and in [16]. For the same compound, the result in [17], in experiment [18] and in [19] was inactive. Also, the AC50 in experiment [8] was 38.3 µM (active); in experiment [9], 27.2 µM (active); in experiment [11] it was 1.93 µM (active); in experiment [13], 17.5 µM (active).

`CCC(C)Nc1c([N+](=O)[O-])cc(C(C)(C)C)cc1[N+](=O)[O-]` (stereo not drawn): the compound was called inactive in [1], in experiment [20], in [2], in experiment [3], in experiment [4] and in experiment [5]. Further, the call in experiment [6], in experiment [10], in experiment [12], in experiment [14], in experiment [15] and in experiment [16] was inactive. Moreover, the call in [17], in experiment [18] and in experiment [19] was inactive. For the same compound, the AC50 was 31.6 µM (active) in [8], 3.43 µM (active) in experiment [11] and 24.1 µM (active) in [13].

The record behind these values is PubChem BioAssay (EPA / NIEHS).
